Experimental data reported in PubChem BioAssay.
Calls of active or inactive are those of the source. Unless noted, no rule for the calls is given here.

Experiments:
[1] = system: XIP peptide (Xip251-270) binding; assay: small-molecule binders of XIP peptide, primary screen, biochemical, small-molecule microarray, fluorescence 635/667 nm, 0.1 µg/mL protein (AID 1182); conditions: fluorescent protein binding, 635 nm, higher = more signal, called active from +8 up or from −8 down
XIP peptide (Xip251-270) = assay: small-molecule binders of XIP peptide, primary screen, biochemical, small-molecule microarray, fluorescence 635/667 nm, 0.5 µg/mL protein (AID 1183); conditions: small-molecule microarray binding, fluorescence 635 nm; higher = more signal
[2] = Plasmodium falciparum growth inhibition, primary screen, strain 3D7, DAPI fluorescence, 100 nL (AID 1184);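 also: parasites grown inside human red blood cells in medium with human serum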; conditions: P. falciparum 3D7 growth, 3 d, higher = more signal
[3] = target: Homeobox protein Hox-A13 (Mus musculus) (UniProt Q62424); assay: inhibitors of HoxA13-DNA binding, primary screen, biochemical, fluorescence polarization, labeled oligonucleotide (AID 1185); conditions: 15 min, higher = more signal, called active from +8 up or from −8 down
Chain of Homeobox protein Hox-A13 (Mus musculus) (Q62424 whole entry, looked up): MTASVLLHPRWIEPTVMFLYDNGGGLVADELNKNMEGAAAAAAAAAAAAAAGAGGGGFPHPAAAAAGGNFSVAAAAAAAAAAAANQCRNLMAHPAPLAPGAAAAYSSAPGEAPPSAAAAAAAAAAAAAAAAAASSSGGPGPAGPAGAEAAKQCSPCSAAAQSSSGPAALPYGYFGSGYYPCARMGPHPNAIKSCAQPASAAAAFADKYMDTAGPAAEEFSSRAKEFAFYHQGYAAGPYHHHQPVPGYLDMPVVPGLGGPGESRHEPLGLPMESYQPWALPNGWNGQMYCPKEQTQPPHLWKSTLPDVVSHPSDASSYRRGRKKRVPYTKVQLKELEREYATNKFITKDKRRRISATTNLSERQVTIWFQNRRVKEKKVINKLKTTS

[4] = inhibitors of hydroxyurea-induced Chk1 phosphorylation, primary screen, imaging, HeLa, phospho-Chk1 antibody, percent positive cells (AID 1186); conditions: hydroxyurea-induced phospho-Chk1 immunofluorescence imaging, higher = more signal
[5] = inhibitors of hydroxyurea-induced Chk1 phosphorylation, primary screen, imaging, HeLa, phospho-Chk1 nuclear intensity (AID 1187); conditions: hydroxyurea-induced phospho-Chk1 immunofluorescence imaging, higher = more signal

CCCCC(=C=CC[C@@H](O)c1ccc(OCCO)cc1)CCO
composite z-score [1]: 0.218 (inactive)
composite z-score (XIP peptide (Xip251-270)): 0.336
z-score [2]: -1.39
z-score [3]: -3.71 (inactive)
z-score [4]: 0.102 (inactive)
z-score [5]: 0.509 (inactive)

COC(=O)Cn1c(C(=O)N(C)C)cc2c1C[C@H]1CN(C(=O)c3ccccc3)[C@@](Cc3ccccc3)(C(=O)OC)[C@@H]21
composite z-score [1]: -0.0872 (inactive)
composite z-score (XIP peptide (Xip251-270)): 0.661
z-score [2]: 0.645
z-score [3]: -4.29 (inactive)
z-score [4]: -0.12 (inactive)
z-score [5]: 0.286 (inactive)

N#Cc1ccc(NN2C(C(O)c3ccc(B(O)O)cc3)C=CC3CN(c4ccccc4)C(=O)C32)cc1 (configuration not stated)
composite z-score [1]: -0.0004 (inactive)
composite z-score (XIP peptide (Xip251-270)): 0.658
z-score [2]: -0.0223
z-score [3]: -2.55 (inactive)
z-score [4]: -1.03 (inactive)
z-score [5]: -0.622 (inactive)

CC1C2C(CCCO)=CC(C3C(=O)N(C)C(=O)C23)N1Cc1cccc(OC(F)(F)F)c1 (configuration not stated)
composite z-score [1]: 1.17 (inactive)
composite z-score (XIP peptide (Xip251-270)): 0.806
z-score [2]: -1.7
z-score [3]: -7.46 (inactive)
z-score [4]: -0.324 (inactive)
z-score [5]: -0.301 (inactive)

CCOC(=O)C1=CCC(c2ccncc2)N(S(=O)(=O)c2ccc(C)cc2)C1 (configuration not stated)
composite z-score [1]: 0.373 (inactive)
composite z-score (XIP peptide (Xip251-270)): 0.835
z-score [2]: -0.886
z-score [3]: -4.63 (inactive)
z-score [4]: 0.0325 (inactive)
z-score [5]: 0.104 (inactive)

Cc1cccc([C@H]2C[C@H]3C(Br)=C[C@@]2(CO)C(=O)[C@]32CO2)c1
composite z-score [1]: 1.48 (inactive)
composite z-score (XIP peptide (Xip251-270)): 0.137
z-score [2]: 1.54
z-score [3]: -1.41 (inactive)
z-score [4]: -0.272 (inactive)
z-score [5]: -0.557 (inactive)

C=CCOC(=O)[C@H]1[C@@H]2C(=O)O[C@@H](c3ccccc3)[C@@H](c3ccccc3)N2[C@@H](c2ccc(OCCOC(=O)[C@@H]3C[C@@H]4C(=O)N[C@@H](Cc5ccccc5)C(=O)N4[C@@H]3c3ccc(O)cc3)cc2)[C@]12C(=O)Nc1ccc(I)cc12
composite z-score [1]: 1.12 (inactive)
composite z-score (XIP peptide (Xip251-270)): 0.751
z-score [2]: -1.39
z-score [3]: 0.703 (inactive)
z-score [4]: -0.272 (inactive)
z-score [5]: -0.152 (inactive)
